UHRF1 binding: human UHRF1 methylated DNA binding inhibitors; actives 0.75% (n = 370,000); UHRF1 binding to methylated oligo, TR-FRET; inhibition, % at 4.4 µM; Q96T88; in the data active = inhibition above about 21%;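 note: UHRF1 SRA domain binding a hemimethylated CpG hairpin DNA probe; 0% = median of test compound wells and 100% = reference inhibitor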
LEDGF integ inh: blocks HIV-1 LEDGF/p75-dependent DNA integration; TR-FRET IN-LEDGF/p75 DNA integration, Eu/Cy5; inhibition, % at 3.7 µM; actives 0.64% (n = 370,000);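 active = inhibition above the screen-wide mean plus 3 SD, cut at about 13% in these data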;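 note: signal is the Cy5 over europium emission ratio at 671 and 618 nm; 0% = plate median of compound wells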
MBD2 inh: blocks human MBD2 binding to methylated DNA | Q9UBB5 | TR-FRET, MBD2 binding to methylated oligonucleotide | inhibition, % at 4.4 µM | actives 0.31% (n = 370,000); in the data active = inhibition above about 13%
PLCg1 inh: inhibitors of human phospholipase C gamma1; P19174; purified PLC-gamma1, fluorogenic substrate, fluorescence; inhibition, % at 12.2 µM; actives 0.84% (n = 370,000)
Target sequence (P19174 whole entry, looked up): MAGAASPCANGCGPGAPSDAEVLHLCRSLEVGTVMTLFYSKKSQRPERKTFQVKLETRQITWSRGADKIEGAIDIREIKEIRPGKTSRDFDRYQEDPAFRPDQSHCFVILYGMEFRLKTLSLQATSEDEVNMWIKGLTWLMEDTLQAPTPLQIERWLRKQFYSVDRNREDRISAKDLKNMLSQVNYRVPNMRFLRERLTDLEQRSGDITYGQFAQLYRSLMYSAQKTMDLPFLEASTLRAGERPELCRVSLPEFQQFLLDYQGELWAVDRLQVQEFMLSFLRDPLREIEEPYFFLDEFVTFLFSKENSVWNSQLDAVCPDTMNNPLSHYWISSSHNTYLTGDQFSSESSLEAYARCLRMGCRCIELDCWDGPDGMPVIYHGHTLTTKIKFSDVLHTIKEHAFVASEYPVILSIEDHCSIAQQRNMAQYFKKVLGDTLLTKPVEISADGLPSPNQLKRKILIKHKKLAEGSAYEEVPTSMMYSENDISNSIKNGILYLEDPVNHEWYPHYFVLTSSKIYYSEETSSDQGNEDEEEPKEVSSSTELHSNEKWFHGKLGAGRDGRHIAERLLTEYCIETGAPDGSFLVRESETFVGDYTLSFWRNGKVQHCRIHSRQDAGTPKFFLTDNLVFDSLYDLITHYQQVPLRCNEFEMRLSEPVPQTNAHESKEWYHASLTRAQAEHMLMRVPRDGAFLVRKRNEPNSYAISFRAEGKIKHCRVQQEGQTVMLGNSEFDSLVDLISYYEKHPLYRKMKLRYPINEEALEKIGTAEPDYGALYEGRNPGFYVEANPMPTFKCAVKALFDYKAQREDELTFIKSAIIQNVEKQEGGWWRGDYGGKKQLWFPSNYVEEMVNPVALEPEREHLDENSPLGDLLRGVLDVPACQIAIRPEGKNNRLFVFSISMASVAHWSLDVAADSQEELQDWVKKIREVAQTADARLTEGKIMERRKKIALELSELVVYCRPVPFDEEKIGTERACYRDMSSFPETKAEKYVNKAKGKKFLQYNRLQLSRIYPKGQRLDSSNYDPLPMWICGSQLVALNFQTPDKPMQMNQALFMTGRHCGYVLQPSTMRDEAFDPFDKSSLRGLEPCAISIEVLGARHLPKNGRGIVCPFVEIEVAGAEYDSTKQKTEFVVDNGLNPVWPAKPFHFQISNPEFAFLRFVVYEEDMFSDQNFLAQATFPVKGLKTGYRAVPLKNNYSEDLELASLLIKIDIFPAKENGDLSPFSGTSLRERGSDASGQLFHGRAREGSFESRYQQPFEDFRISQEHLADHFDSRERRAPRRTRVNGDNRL
PLCb3 inh: inhibitors of human phospholipase C beta3; AID 720704; Purified PLC-beta3, fluorogenic substrate, fluorescence; inhibition, % at 12.2 µM; actives 0.18% (n = 370,000); Q01970; in the data active = inhibition above about 11%;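 note: 0% = median of compound wells on plate and 100% = full blocker control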
PLCgamma1 ctr: counter-screen for PLC-beta3 inhibitors: inhibitors of human PLC-gamma1; shares compounds with PLCg1 inh; purified PLC-gamma1, fluorogenic substrate, fluorescence; inhibition, % at 12.3 µM; actives 3.1% (n = 3,300); AID 743258
PLCb3 confirm: confirmation of human PLC-beta3 inhibitors; shares compounds with PLCg1 inh; purified PLC-beta3, fluorogenic substrate fluorescence; inhibition, % at 12.3 µM; actives 1% (n = 3,300); in the data active = inhibition above about 11%
* = called active by the depositor; x = not tested or not shown. In the library only some 2.3% were active in any assay of this set; here they are far more common. Cut-off read from the data, not from the text of the source, unless noted: active = inhibition above about 9.5%; inactive = the rest.

SMILES	UHRF1 binding	LEDGF integ inh	MBD2 inh	PLCg1 inh	PLCb3 inh	PLCgamma1 ctr	PLCb3 confirm
COc1ccc2nc(NC(=O)C3CCCN(S(=O)(=O)c4cccc5nonc45)C3)sc2c1 (centres undefined)	-1	2	-3	10*	-3	0	-9
CCn1c(C)c2c([n+]1CC)CC(C)(C)CC2=O	1	-1	-3	1	76*	-4	-1
Cc1cc(=O)c2n(Cc3ccccc3Cl)nc[n+]2[nH]1	2	-2	-1	14*	1	-3	-1
CCN(CC)C(=O)CC[C@@H]1CC[C@]2(CCCN(Cc3cccnc3)C2)O1	-1	-2	1	-2	-1	x	x
COc1ccc(C(=O)N(C)[C@H]2C[C@H]3c4[nH]c5cccc(-c6ccccc6)c5c4CCN3C[C@H]2[C@H](C)O)cc1	-1	-2	-3	-261	-272	x	x
Cc1ccc(NS(=O)(=O)c2ccc(OCC(=O)NCc3ccncc3)cc2)cc1	0	5	-5	3	11*	-7	-1
O=C(CN1CCN(S(=O)(=O)c2ccc(F)cc2)CC1)Nc1ccccc1C(=O)NC1CC1	1	-3	1	1	-5	x	x
Cc1ccc(-n2c(SCC(=O)Nc3ccc(Oc4ccccc4)cc3)nnc2-c2ccco2)cc1	-3	-1	2	0	1	x	x
Cn1c(N=Nc2ccccc2)nc2ccccc21	8	12	-9	8	12*	-2	-2
Clc1ccc(SCCCCN2CCOCC2)cc1	10	3	-2	14*	9	0	2
O=C(Cn1nnc(-c2ccccc2NC(=O)C2CC2)n1)NC1CCCCC1	9	0	-4	11*	3	-7	-4
Cc1ccc(S(=O)(=O)N2CCCC2c2cccc3[nH]cc(C)c23)cc1 (centres undefined)	-2	4	5	-1	1	x	x
CC(=O)OC1CCC2(C)C(=CCC3C2CCC2(C)C3CC3OC4(CCC(C)CN4)C(C)C32)C1 (centres undefined)	1	5	-5	11*	8	-2	-1
COC(=O)C1=C(C)N(Cc2cccc(C(F)(F)F)c2)C(=NCc2ccc(C(F)(F)F)cc2)NC1c1cccc(F)c1 (centres undefined)	1	3	3	8	14*	-6	-4
Clc1cccc(CNC2CCC23CCCCC3)c1 (centres undefined)	-2	2	2	1	1	x	x
COc1ccccc1C(=O)N(C)c1nnc(-c2ccccc2)s1	6	3	0	9.7*	4	-1	2
COc1cc(/C=N/NC(=O)c2ccc(N)cc2)ccc1OC(=O)c1cccc(C)c1	2	4	-1	-30	-54	x	x
COC(=O)C1CN(Cc2cn(Cc3ccc(OC)cc3)nn2)CCS(=O)(=O)N1Cc1ccc(F)cc1 (centres undefined)	-1	-2	-8	-1	3	x	x
O=C(Nc1ccc(S(=O)(=O)N2CCCC2)cc1)c1ccccc1	1	2	8	-3	-5	x	x
CC1(C)CC2(CC(C)(C(=O)CSc3nc4ccccc4s3)OC2=O)C(=O)O1 (centres undefined)	-1	5	-4	16*	11*	-3	-1
Cc1nc2cc(C(=O)N3CCN(C(=O)C(Cl)Cl)CC3)ccc2n1C1CCCC1	1	-5	-4	-2	-6	x	x
COCc1cc(=O)n2[nH]c(-c3ccco3)cc2n1	-2	-3	4	-21	-22	x	x
O=C1CCC[C@H]2C[C@H](NCc3ccc(Cl)c(Cl)c3)CC[C@]23CCCN13	-1	-3	-3	0	0	x	x
CCOc1ccc(C(=O)c2cc([N+](=O)[O-])ccc2Cl)cc1	6	8	3	13*	15*	-6	-3
COC(=O)C1=C(C(=O)OC)[C@@]2([C@@H](Cc3ccc(C)cc3)Nc3ccccc3)C=C[C@@H]1O2	0	-2	0	-1	-3	x	x
SMILES	UHRF1 binding	LEDGF integ inh	MBD2 inh	PLCg1 inh	PLCb3 inh	PLCgamma1 ctr	PLCb3 confirm
CC(C)Oc1ccc(S(=O)(=O)N2CCCCCC2)c2ccccc12	-4	0	-1	1	-2	x	x
O=C(CCN1CCN(c2ccccc2F)CC1)Nc1ccccc1F	2	-1	-1	11*	6	-3	-1
O=C(O)c1ccccc1-c1nc2ccccc2c(=O)[nH]1	4	2	2	9.9*	6	2	0
Cc1cc(C)nc(SCCN(C)C)n1	-1	-2	2	3	4	x	x
N#CCC[C@@H]1CC[C@]2(CCCN(C(=O)C3CCCCC3)C2)O1	-1	-4	5	-4	1	x	x
CCCCCCCCSc1n[nH]c(N)n1	-3	4	-4	3	4	x	x
O=C(Nc1ccc([N+](=O)[O-])cc1)c1ccccc1	1	-6	1	0	-4	x	x
Cc1ccc(S(=O)(=O)N2O[C@@H](c3ccccc3)C[C@H]2CON2C(C)(C)CCCC2(C)C)cc1	3	6	0	11*	13*	0	-5
CN1c2ccc(-c3cccc(F)c3)cc2[C@H]2[C@H](CCN2S(=O)(=O)c2cccc(F)c2)[C@H]1CO	-4	0	1	-8	-9	x	x
Cc1cc(-c2nnc(SCc3ccccn3)o2)no1	2	4	2	14*	11*	-4	-1
O=C(CN1C2=NCCCN2c2ccccc21)c1ccc([N+](=O)[O-])cc1	4	-1	-3	9.6*	8	-5	-2
COc1ccccc1C(=O)N1CC(=O)Nc2ccc(F)cc2C1c1ccccc1 (centres undefined)	3	6	-3	9.6*	3	-10	-2
COc1ccc(CCNC(=O)Nc2ccc3c(c2)[C@@]2(CC(=O)N(CC(C)C)C2c2ccccc2)C(=O)N3C)cc1OC (some centres undefined)	-1	-3	4	-1	0	x	x
O=[N+]([O-])c1cccc(OCCCN2CCC(C(O)(c3ccccc3)c3ccccc3)CC2)c1	-2	-2	4	1	2	x	x
CN(C)c1cccc(NC(=O)C2(C)CC2(Cl)Cl)c1 (centres undefined)	-2	-3	-6	5	16*	-8	-11
Cc1ccccc1NC(=O)c1c(C)cc(=O)oc1C	4	-1	5	-4	6	x	x
CN1C(=O)CC(c2ccccc2)CC1=O	0	0	2	0	3	x	x
CCSc1nc2ccccc2n1CC(=O)OC	2	-1	-1	13*	7	-2	4

Screening results (PubChem)
